Reference: the supplement of paper PMC10849652
The full data set covers some 8,800 targets. This sample favours those with a hit. About 0.5% of all pairs of compound and target were hits. Unmarked numbers belong to inactive results.

What was measured:
Assay in all cases: log2 fold change, soluble protein after heating vs DMSO (PISA); higher = thermal stabilisation; K562 lysate, 10 uM; active = over 0.2 and 3.5 SD of the protein, either way, in both replicates (recomputed)
ibrutinib = compound: C=CC(=O)N1CCC[C@@H](n2nc(-c3ccc(Oc4ccccc4)cc3)c3c(N)ncnc32)C1 [ibrutinib]
How it was run: (§1)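 The values are log-two fold changes in thermal stability compared with solvent controls and come from duplicates. They were obtained by TMTpro 16plex LC-MS/MS, with channel sums equalised, on the supernatant after 21,000xg for 90 min. That supernatant came from crude K562 extract at 1 mg/mL protein treated with 10 μM compound for 30 min, heated for 3 min across 48°C-58°C, pooled and brought to 0.5% NP-40 at 4°C.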

[1] = compound: CC(=O)c1cnc2ccc(-c3cc(Cl)c(O)c(Cl)c3)nc2c1N[C@H]1CC[C@H](CN(C)C)CC1
How it was run: as §1

ralimetinib = compound: CC(C)(C)Cn1c(N)nc2ccc(-c3[nH]c(C(C)(C)C)nc3-c3ccc(F)cc3)nc21 [ralimetinib]
How it was run: as §1

[2] = compound: CC(C)(O)CC(=O)NCCn1ccc2ncnc(Nc3ccc(Oc4cccc(C(F)(F)F)c4)c(Cl)c3)c21
How it was run: as §1

[3] = compound: CC(C)C1=C2N=C(C=C(N2N=C1)NCC3=CC=CC=C3)NCCCCCCN
How it was run: as §1

[4] = compound: CC1=C(C(CC(=O)N1)C2=CC=C(C=C2)C(F)(F)F)C(=O)NC3=C(C=C4C(=C3)C=NN4)F
How it was run: as §1

[5] = compound: CC1=C(C=C(C=C1)NC(=O)C2=CC(=CC=C2)C(C)(C)C#N)NC3=CC4=C(C=C3)N=CN(C4=O)C
How it was run: as §1

[6] = compound: CC1=C(C=C(C=C1)NC(=O)C2=CC(=CC=C2)N(C)C)NC(=O)C3=CC=C(C=C3)O
How it was run: as §1

[7] = compound: CC1=CC=C(C=C1)SC2=C3C=C(SC3=CN=C2)C(=O)N
How it was run: as §1

vemurafenib = compound: CCCS(=O)(=O)Nc1ccc(F)c(C(=O)c2c[nH]c3ncc(-c4ccc(Cl)cc4)cc23)c1F [vemurafenib]
How it was run: as §1

[8] = compound: CCCS(=O)(=O)Nc1ccc(F)c(C(=O)c2c[nH]c3ncc(Cl)cc23)c1F
How it was run: as §1

barasertib = compound: CCN(CCCOc1ccc2c(Nc3cc(CC(=O)Nc4cccc(F)c4)[nH]n3)ncnc2c1)CCOP(=O)(O)O [barasertib]
How it was run: as §1

[9] = compound: CC[C@@H]1C(=O)N(C)c2cnc(Nc3ccc(C(=O)NC4CCN(C)CC4)cc3OC)nc2N1C1CCCC1
How it was run: as §1

volasertib = compound: CC[C@@H]1C(=O)N(C)c2cnc(Nc3ccc(C(=O)N[C@H]4CC[C@H](N5CCN(CC6CC6)CC5)CC4)cc3OC)nc2N1C(C)C [volasertib]
How it was run: as §1

[10] = compound: CCn1c(C(=O)N(C2CC2)C2CC2)cc2c3c(ncn3C)c(Nc3cc(C)n(C)n3)nc21
How it was run: as §1

[11] = compound: CCn1cc(-c2ccnc3[nH]c(-c4cccc(CN(C)C)c4)cc23)c(-c2ccc(NC(=O)N(C)C)cc2)n1
How it was run: as §1

[12] = compound: CN1CCC(CNc2ccc3ncc(-c4cccc(OC(F)(F)F)c4)n3n2)CC1
How it was run: as §1

sotrastaurin = compound: CN1CCN(c2nc(C3=C(c4c[nH]c5ccccc45)C(=O)NC3=O)c3ccccc3n2)CC1 [sotrastaurin]
How it was run: as §1

[13] = compound: CC1=C(C2=C(C=C1)C(=O)C3=CC=CC=C3N2CCCN)C
How it was run: as §1

saracatinib = compound: CN1CCN(CCOc2cc(OC3CCOCC3)c3c(Nc4c(Cl)ccc5c4OCO5)ncnc3c2)CC1 [saracatinib]
How it was run: as §1

UniProt Q96BZ9, sequence (Q96BZ9 whole entry, looked up): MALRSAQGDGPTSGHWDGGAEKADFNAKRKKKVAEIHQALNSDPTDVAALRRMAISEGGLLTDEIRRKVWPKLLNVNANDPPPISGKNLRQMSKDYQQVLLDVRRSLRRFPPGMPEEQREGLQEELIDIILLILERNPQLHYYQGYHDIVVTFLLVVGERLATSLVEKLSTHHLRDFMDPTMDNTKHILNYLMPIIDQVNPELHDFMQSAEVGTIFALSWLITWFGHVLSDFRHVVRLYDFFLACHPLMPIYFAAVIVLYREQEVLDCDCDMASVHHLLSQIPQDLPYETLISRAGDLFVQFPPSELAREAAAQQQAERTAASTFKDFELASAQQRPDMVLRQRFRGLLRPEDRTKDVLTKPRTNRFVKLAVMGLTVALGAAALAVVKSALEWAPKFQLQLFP
UniProt P67936, sequence (P67936 whole entry, looked up): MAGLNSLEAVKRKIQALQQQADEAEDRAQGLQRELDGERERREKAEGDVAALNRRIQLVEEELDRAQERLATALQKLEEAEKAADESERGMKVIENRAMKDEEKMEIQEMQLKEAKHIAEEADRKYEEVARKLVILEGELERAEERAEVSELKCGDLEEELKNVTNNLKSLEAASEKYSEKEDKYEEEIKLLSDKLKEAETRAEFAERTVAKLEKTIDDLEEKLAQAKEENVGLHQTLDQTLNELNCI
UniProt P0C1Z6, sequence (P0C1Z6 whole entry, looked up): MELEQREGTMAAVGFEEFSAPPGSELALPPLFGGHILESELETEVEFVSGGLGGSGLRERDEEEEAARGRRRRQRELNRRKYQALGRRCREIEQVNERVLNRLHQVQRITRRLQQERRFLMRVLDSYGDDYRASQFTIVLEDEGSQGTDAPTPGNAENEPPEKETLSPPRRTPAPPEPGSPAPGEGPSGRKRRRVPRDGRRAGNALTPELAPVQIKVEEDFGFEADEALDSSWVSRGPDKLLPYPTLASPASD
UniProt Q96LJ8, sequence (Q96LJ8 whole entry, looked up): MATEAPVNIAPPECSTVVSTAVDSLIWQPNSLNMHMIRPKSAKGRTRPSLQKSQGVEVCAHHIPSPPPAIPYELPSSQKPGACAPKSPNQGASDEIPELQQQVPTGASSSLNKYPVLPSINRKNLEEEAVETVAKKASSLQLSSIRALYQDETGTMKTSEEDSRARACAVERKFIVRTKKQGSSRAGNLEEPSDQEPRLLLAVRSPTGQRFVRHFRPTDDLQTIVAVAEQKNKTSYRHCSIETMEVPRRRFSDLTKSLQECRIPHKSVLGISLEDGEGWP
UniProt Q9H6P5, sequence (Q9H6P5 whole entry, looked up): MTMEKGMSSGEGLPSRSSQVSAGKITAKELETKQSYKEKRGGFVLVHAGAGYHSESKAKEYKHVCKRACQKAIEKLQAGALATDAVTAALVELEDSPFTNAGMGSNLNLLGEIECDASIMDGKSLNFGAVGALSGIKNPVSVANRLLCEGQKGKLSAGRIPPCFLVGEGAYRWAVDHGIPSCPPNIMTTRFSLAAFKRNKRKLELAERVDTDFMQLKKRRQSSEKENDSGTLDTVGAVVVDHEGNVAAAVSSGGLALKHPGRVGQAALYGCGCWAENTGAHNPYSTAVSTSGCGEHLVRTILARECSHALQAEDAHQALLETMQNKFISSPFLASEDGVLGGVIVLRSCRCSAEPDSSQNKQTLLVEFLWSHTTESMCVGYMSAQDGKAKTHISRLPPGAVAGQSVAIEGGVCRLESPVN
UniProt P15923, sequence (P15923 whole entry, looked up): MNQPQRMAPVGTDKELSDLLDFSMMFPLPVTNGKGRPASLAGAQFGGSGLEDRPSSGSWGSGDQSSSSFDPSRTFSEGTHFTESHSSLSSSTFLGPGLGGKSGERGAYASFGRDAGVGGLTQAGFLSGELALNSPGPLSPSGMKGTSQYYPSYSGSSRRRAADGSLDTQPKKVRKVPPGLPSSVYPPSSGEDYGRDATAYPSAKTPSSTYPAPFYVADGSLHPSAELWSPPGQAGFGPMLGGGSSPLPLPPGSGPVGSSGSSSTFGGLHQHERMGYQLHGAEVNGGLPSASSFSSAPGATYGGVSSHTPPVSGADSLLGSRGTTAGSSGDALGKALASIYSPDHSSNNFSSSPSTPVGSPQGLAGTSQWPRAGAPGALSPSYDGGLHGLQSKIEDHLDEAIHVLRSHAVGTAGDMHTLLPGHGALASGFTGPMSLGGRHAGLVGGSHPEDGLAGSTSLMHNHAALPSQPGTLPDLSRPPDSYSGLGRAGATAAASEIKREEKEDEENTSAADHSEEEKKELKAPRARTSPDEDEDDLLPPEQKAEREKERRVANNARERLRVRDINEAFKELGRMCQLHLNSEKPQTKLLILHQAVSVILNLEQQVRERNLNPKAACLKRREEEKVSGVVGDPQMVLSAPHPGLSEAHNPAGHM
UniProt Q53S58, sequence (Q53S58 whole entry, looked up): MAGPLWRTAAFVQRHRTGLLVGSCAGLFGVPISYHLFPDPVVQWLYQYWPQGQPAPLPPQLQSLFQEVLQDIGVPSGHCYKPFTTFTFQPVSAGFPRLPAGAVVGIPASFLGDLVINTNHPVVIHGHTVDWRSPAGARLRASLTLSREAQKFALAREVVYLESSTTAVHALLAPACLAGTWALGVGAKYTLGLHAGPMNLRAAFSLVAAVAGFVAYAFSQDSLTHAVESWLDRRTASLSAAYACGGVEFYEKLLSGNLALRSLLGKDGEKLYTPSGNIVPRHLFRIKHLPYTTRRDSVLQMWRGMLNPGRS
UniProt Q8NDZ6, sequence (Q8NDZ6 whole entry, looked up): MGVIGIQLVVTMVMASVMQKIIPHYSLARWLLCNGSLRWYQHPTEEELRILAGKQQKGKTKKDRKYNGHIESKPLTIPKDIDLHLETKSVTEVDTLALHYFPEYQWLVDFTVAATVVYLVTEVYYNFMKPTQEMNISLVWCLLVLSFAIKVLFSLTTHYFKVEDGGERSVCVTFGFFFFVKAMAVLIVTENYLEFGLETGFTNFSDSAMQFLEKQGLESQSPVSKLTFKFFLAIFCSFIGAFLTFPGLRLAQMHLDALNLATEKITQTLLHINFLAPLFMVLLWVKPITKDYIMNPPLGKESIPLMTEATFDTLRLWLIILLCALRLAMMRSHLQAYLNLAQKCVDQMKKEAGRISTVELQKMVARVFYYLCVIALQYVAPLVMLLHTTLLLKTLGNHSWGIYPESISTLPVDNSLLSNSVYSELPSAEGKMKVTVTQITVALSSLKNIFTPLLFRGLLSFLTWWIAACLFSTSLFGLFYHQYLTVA
UniProt P42680, sequence (P42680 whole entry, looked up): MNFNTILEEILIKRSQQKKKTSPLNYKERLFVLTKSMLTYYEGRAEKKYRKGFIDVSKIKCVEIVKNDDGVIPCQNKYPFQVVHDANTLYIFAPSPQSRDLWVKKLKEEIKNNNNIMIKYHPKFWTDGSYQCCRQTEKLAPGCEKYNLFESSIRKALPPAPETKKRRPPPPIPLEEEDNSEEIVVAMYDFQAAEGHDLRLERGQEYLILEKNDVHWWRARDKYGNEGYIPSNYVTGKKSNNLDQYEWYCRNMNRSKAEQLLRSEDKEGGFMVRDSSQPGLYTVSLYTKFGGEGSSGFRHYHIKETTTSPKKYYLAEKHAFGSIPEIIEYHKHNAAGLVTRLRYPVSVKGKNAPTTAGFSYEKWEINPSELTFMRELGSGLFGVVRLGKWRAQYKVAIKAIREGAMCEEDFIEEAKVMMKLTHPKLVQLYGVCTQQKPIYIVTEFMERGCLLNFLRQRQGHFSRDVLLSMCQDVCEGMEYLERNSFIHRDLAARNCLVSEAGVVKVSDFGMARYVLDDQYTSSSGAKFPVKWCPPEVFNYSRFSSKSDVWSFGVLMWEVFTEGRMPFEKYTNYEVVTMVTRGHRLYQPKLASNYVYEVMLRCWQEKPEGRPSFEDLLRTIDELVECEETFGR
UniProt Q9NRX6, sequence (Q9NRX6 whole entry, looked up): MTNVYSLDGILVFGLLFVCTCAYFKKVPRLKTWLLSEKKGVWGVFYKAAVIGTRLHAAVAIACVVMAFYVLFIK
UniProt O75382, sequence (O75382 whole entry, looked up): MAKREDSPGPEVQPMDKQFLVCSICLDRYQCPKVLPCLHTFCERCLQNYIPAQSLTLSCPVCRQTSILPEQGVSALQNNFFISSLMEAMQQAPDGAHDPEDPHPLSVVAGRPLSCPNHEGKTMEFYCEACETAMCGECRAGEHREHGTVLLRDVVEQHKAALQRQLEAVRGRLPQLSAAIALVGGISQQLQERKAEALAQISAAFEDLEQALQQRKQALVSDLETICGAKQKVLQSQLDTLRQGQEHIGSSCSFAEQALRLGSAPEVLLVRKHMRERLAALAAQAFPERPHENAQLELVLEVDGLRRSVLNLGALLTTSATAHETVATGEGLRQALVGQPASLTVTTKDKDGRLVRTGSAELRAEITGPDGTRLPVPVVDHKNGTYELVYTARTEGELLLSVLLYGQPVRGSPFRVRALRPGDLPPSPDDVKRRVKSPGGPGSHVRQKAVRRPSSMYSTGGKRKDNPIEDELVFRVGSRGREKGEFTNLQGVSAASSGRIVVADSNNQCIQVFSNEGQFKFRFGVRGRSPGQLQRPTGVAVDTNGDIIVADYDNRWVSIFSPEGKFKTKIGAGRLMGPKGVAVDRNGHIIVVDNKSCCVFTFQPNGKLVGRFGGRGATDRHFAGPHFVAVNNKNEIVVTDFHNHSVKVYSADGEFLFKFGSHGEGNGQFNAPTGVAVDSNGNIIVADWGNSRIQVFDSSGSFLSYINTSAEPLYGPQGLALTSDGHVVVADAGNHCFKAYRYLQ
UniProt Q6P9G4, sequence (Q6P9G4 whole entry, looked up): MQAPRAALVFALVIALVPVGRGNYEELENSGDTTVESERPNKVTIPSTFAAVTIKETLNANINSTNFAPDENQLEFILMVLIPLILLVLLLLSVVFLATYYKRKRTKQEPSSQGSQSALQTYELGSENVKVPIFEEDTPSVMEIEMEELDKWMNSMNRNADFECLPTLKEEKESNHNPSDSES
UniProt Q9BZL1, sequence (Q9BZL1 whole entry, looked up): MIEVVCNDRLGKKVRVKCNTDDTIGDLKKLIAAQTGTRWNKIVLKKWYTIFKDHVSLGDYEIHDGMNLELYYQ

Target | log2 fold change (ibrutinib) | log2 fold change [1] | log2 fold change (ralimetinib) | log2 fold change [2] | log2 fold change [3] | log2 fold change [4] | log2 fold change [5] | log2 fold change [6] | log2 fold change [7] | log2 fold change (vemurafenib) | log2 fold change [8] | log2 fold change (barasertib) | log2 fold change [9] | log2 fold change (volasertib) | log2 fold change [10] | log2 fold change [11] | log2 fold change [12] | log2 fold change (sotrastaurin) | log2 fold change [13] | log2 fold change (saracatinib)
TMEM167B (UniProt Q9NRX6) | 0.019 | -0.02 | 0.015 | 0.001 | -0.02 | -0.058 | 0.021 | 0.035 | -0.033 | 0.058 | -0.057 | -0.009 | 0.053 | 0.038 | -0.028 | -0.472 (active) | 0.086 | 0.056 | – | –
TUBB4A (UniProt P04350) | 0.007 | -0.018 | 0.074 | 0.039 | 0.088 | 0.009 | -0.085 | -0.015 | -0.068 | – | 0.036 | -0.006 | 0.045 | 0.104 | 0.02 | -0.09 | 0 | -0.007 | -0.086 | -0.033
TENM4 (UniProt Q6N022) | -0.043 | 0.035 | – | – | – | – | 0.162 | – | -0.109 | – | -0.205 | 0.104 | – | -0.069 | – | 0.534 (active) | -0.257 | 0 | – | –
TJP1 (UniProt G3V1L9) | 0.024 | – | 0.075 | -0.014 | -0.025 | -0.041 | -0.017 | -0.041 | – | 0.076 | – | -0.034 | – | – | -0.021 | 0.04 | -0.004 | -0.046 | 0.022 | 0.096
UBL5 (UniProt Q9BZL1) | 0.052 | – | -0.029 | 0.04 | -0.003 | -0.056 | 0.038 | 0.037 | – | 0.014 | – | 0.036 | -0.015 | – | -0.028 | -0.126 | 0.097 | -0.186 | 0.032 | -0.007
TFPT (UniProt P0C1Z6) | 0.046 | 0.1 | – | – | -0.053 | – | – | – | -0.06 | – | -0.019 | 0.148 | – | 0.015 | – | – | – | – | -0.145 | 0.005
TBC1D20 isoform 3 (UniProt Q96BZ9) | 0.078 | -0.016 | 0.001 | -0.14 | -0.082 | – | -0.171 | 0.019 | -0.005 | -0.088 | -0.069 | 0.438 (active) | 0.043 | 0.008 | 0.059 | 0.046 | -0.033 | -0.096 | 0.05 | -0.038
UBXN10 (UniProt Q96LJ8) | 0.016 | 0.044 | 0.002 | -0.012 | 0.014 | – | -0.001 | 0.069 | -0.015 | 0.008 | -0.089 | -0.133 | 0.095 | 0.074 | 0.01 | -0.082 | 0.021 | -0.012 | 0.012 | -0.016
TMEM177 (UniProt Q53S58) | 0.079 | -0.022 | -0.287 | -0.311 (active) | 0.007 | – | -0.03 | 0.032 | -0.005 | -0.057 | 0.011 | 0.063 | -0.005 | -0.076 | 0.078 | 0.056 | -0.161 | -0.017 | – | –
TPM4 isoform 2 (UniProt P67936) | -0.062 | 0.016 | -0.005 | 0.032 | -0.034 | -0.027 | -0.06 | -0.004 | 0 | 0.031 | -0.016 | 0.021 | 0.052 | 0.005 | 0.048 | 0.525 (active) | -0.231 | -0.03 | -0.025 | -0.001
TMEM161B (UniProt Q8NDZ6) | -0.026 | 0.197 | 0 | -0.224 | -0.113 | -0.005 | 0.027 | 0.108 | -0.012 | -0.112 | -0.076 | 0.076 | -0.073 | -0.055 | -0.028 | 0.055 | -0.104 | 0.009 | – | –
TASP1 (UniProt Q9H6P5) | 0.005 | 0.04 | -0.073 | -0.062 | 0.028 | 0.089 | 0.009 | -0.012 | 0.067 | – | 0.028 | 0.13 | -0.082 | -0.02 | -0.047 | – | – | 0.02 | -0.114 | -0.082
TUBAL3 (UniProt A6NHL2) | 0.002 | -0.071 | 0.056 | -0.145 | 0.116 | -0.009 | – | -0.119 | 0.025 | 0.084 | -0.024 | -0.011 | -0.122 | 0.041 | -0.196 | -0.413 | 0.284 | – | -0.008 | 0.001
TMEM154 (UniProt Q6P9G4) | – | – | -0.079 | 0.164 | – | – | -0.052 | 0.172 | – | – | – | – | 0.022 | – | -0.08 | – | – | 0.116 | 0.048 | -0.036
TLK2 isoform 3 (UniProt Q86UE8) | – | – | – | – | – | – | – | – | – | – | – | – | – | – | – | 0.104 | -0.036 | – | – | –
UBAP2, A0A0D9SFI5 | – | – | – | – | – | – | 0.035 | – | – | – | – | – | – | – | – | – | – | 0.007 | – | –
TMPO isoform 2 (UniProt P42167) | -0.108 | – | – | – | – | – | – | – | – | 0.08 | – | 0.185 | 0.075 | – | – | – | – | – | -0.006 | 0.044
TGFBR1 isoform 2 (UniProt P36897) | – | – | – | – | -0.032 | – | – | – | – | – | – | – | -0.005 | – | – | – | – | – | -0.043 | 1.04 (active)
TCF3 isoform 2 (UniProt P15923) | – | – | -0.118 | -0.103 | 0.046 | – | -0.1 | 0.118 | – | – | – | – | – | – | 0.065 | – | – | 0.043 | – | –
TRIM3 (UniProt O75382) | – | -0.06 | – | – | -0.09 | – | – | – | 0.048 | 0.13 | -0.085 | – | -0.029 | 0.09 | – | – | – | – | – | –
TEC (UniProt P42680) | – | -0.096 | – | – | – | -0.023 | – | – | 0.143 | -0.081 | -0.119 | – | -0.054 | 0.14 | – | – | – | – | – | –
